Compounds with a hit are over-represented: about 3% of the library has one in this group of screens.
Mtb BioA inh: inhibitors of Mycobacterium tuberculosis BioA enzyme; purified M. tuberculosis BioA enzyme, plate reader; inhibition, % at 9.99 µM; 360,000 compounds, 0.096% hits; AID 602481; in the data active means inhibition above about 40%
GDH-TPI counter: GDH-TPI coupled enzyme inhibition counter-screen | GDH-TPI coupled enzyme counterscreen, NADH absorbance | inhibition, % at 4.8 µM | 360,000 compounds, 1.2% hits | AID 588335; in the data active means inhibition above about 30%;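 further: 0% = DMSO wells and 100% = wells lacking the enzyme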
FadD28 binding: blocks FadD28 binding to the bisubstrate probe. inhibition, % at 12.5 µM. 360,000 compounds, 0.22% hits. fluorescence polarization. AID 588549; in the data active means inhibition above about 8.5%, passing the limit was not always enough
Mtb FBA inh: inhibitors of M. tuberculosis fructose-bisphosphate aldolase | inhibition, % at 1 µM | P9WQA3 | purified M. tuberculosis FBA, fluorescence read-out | 360,000 compounds, 2.3% hits; in the data active means inhibition above about 27%;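 further: 0% = vehicle and 100% = reference inhibitor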
Rv3671c protease: Rv3671c (M. tuberculosis) protease inhibition; P9WHR9; inhibition, % at 5.96 µM; 320,000 compounds, 0.048% hits; in the data active means inhibition above about 38%;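 further: extracellular domain of Rv3671c used as enzyme; 0% = enzyme with DMSO and 100% = no enzyme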
Target sequence (P9WHR9 whole entry, looked up, the tested form may be a part): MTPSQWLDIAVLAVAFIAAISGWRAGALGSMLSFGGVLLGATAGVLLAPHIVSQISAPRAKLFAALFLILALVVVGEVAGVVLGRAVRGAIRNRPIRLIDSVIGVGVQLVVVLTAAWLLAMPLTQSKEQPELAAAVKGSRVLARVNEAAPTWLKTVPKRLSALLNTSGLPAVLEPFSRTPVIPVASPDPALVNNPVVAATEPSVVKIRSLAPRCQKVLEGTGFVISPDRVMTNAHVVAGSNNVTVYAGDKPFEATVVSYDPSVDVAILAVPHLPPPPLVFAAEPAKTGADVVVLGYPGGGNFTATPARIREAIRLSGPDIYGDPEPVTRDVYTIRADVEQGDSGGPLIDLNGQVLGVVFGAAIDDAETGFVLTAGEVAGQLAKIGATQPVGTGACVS
Active calls of the source: *; nt = not tested or not shown; + = active, no number.

SMILES | Mtb BioA inh | GDH-TPI counter | FadD28 binding | Mtb FBA inh | Rv3671c protease
Cc1ccc(CN2CCSc3ccc(C(=O)NCCCN4CCN(C)CC4)cc32)cc1 | 3.4 | 5.1 | -2.0 | 160.8* | 6.2
C[C@H]1CN([C@@H](C)CO)C(=O)c2cc(-c3ccncc3)cnc2O[C@@H]1CN(C)C(=O)C1CC1 | 0.9 | nt | nt | nt | nt
COc1cc(/C=N/N2C(=O)C3C4c5ccccc5C(c5ccccc54)C3C2=O)ccc1O (stereo unspecified) | -1.2 | 34.1* | -2.7 | 0.6 | -37.2
Cc1ccc(-c2ccc([C@@H]3[C@H]4CN(C(=O)c5ccc(F)cc5)CCCCN4[C@H]3CO)cc2)cc1 | 0.3 | nt | nt | nt | nt
Cc1ccc(CNc2nc(N)c([N+](=O)[O-])c(NCc3ccccc3)n2)cc1 | 7.0 | 1.1 | 1.4 | 0.1 | -1.1
N#CC1=C(N)SC2(CCCCC2)SC1c1ccccc1 (stereo unspecified) | 2.9 | 3.8 | -2.9 | 0.7 | 5.2
Nc1ccc(-c2cc3ccccc3c(=O)o2)cc1 | -1.6 | 30.5 | -1.2 | 1.5 | -0.4
N#CC(C(=O)Nc1ccc(Cl)c(Cl)c1)=C1Nc2ccccc2N1 | 0.3 | 32.5* | -1.6 | 6.8 | -19.1
COc1ccccc1NC(=O)c1cc(N)cc(C(=O)Nc2ccccc2OC)c1 | nt | 7.2 | -0.2 | 0.3 | -3.7
C=C(C)Cn1c2ccc(NC(=O)CCOCC)cc2c(=O)n1C | -0.6 | -5.4 | -0.4 | + | nt
Cc1ccccc1S(=O)(=O)N[C@H]1CC[C@@H](CCNS(=O)(=O)c2cccc(F)c2)O[C@H]1CO | 2.2 | nt | nt | nt | nt
CCOCCCNC(=O)c1cc2c(=O)n3cccc(C)c3nc2s1 | -5.5 | 15.2 | -0.7 | 23.8 | -8.0
CCOC(=O)c1c(C(C)(C)C)oc2ccc(OCC#N)cc12 | -0.9 | -0.9 | -1.4 | -0.6 | -2.2
CNc1cncc(-c2ccc(S(C)(=O)=O)cc2)n1 | -1.5 | 15.9 | -1.7 | 170.6* | nt
COc1cccc(NC(=O)N2C[C@H](O)COC[C@H]3O[C@@H](CC(=O)NC4CCC4)CC[C@@H]32)c1 | -1.8 | nt | nt | nt | nt
O=C(Nc1nnc(SCc2ccc(Cl)cc2)s1)c1ccco1 | 1.0 | 32.1* | -3.5 | -2.4 | -3.3
CCOc1cc(/C=N/N=C2/NC(=O)C(CC(=O)O)S2)ccc1OCc1ccc(Cl)cc1 (stereo unspecified) | nt | 31.9* | -2.0 | -12.7 | -7.7
O=C(Nc1ccc(C(=O)O)cc1)/C(=C\C=C\c1ccccc1)NC(=O)c1ccccc1Br | 1.8 | 51.6* | -3.4 | -3.4 | -9.2
C[C@H](NC(=O)C[C@@H]1C=C[C@@H](NC(=O)C2CCC2)[C@@H](CO)O1)c1ccccc1 | -0.9 | nt | nt | nt | nt
Cc1noc(C)c1NC(=O)N(C)C[C@@H]1Oc2ccc(NS(C)(=O)=O)cc2CC(=O)N([C@@H](C)CO)C[C@@H]1C | -1.4 | nt | nt | nt | nt
COc1ccc(CCNC(=O)c2ccc3c(c2)N(Cc2ccc(F)cc2)CCS3)c(OC)c1 | -2.8 | 7.6 | -1.2 | 22.6 | -16.5
CC1(C)CC(=O)c2sc(N3CCCCC3)nc2C1 | nt | 41.9* | -1.6 | -1.1 | 2.1
CC(=O)Nc1cccc(-c2cc(C)c3cc4c(cc3n2)OCO4)c1 | 7.6 | 32.0* | -2.0 | 13.6 | nt
CC(C)C#Cc1cnc2c(c1)C(=O)N([C@H](C)CO)C[C@H](C)[C@@H](CN(C)C(=O)Nc1cccc(F)c1)O2 | 5.8 | nt | nt | nt | nt
CC(Oc1cccc(Cl)c1)c1ccnc2nc(/N=C/N(C)C)nn12 (stereo unspecified) | 17.3 | 12.6 | 0.0 | 13.2 | 2.7
SMILES | Mtb BioA inh | GDH-TPI counter | FadD28 binding | Mtb FBA inh | Rv3671c protease
COc1cc2c(cc1OC)n(CC(=O)NC1CCCCCC1)n1c(C)cc(=O)nc21 | -0.6 | 12.0 | -1.1 | 113.4* | -9.0
COCC(=O)N[C@@H]1CC[C@H](CC(=O)N2CCCCC2)O[C@H]1CO | -1.2 | nt | nt | nt | nt
COc1ccc(/C=N/NC(=O)c2[nH]c3ccc(Cl)cc3c2-c2ccccc2)c(C(=O)O)c1OC | 5.4 | 30.9* | -9.9 | 5.0 | -28.6
Cc1ccc(C(=O)NN=Cc2ccc3c(c2)OCO3)cc1 | 0.1 | 34.9* | -2.6 | -0.3 | nt
COc1ccc(Nc2ncc3c(n2)CC(c2ccccc2)CC3=O)cc1 (stereo unspecified) | nt | 30.9* | -1.1 | -0.3 | -7.3
C[C@@H]1CN([C@@H](C)CO)C(=O)c2cccc(N(C)C)c2O[C@H]1CN(C)S(=O)(=O)c1ccccc1 | -0.1 | nt | nt | nt | nt
O=C(O)c1cc(N/N=C/c2ccncc2)ccc1Cl | -1.4 | 29.5 | -1.6 | -0.3 | -0.2
Cc1cccc(-c2ccc([C@H]3[C@@H](CO)N4CCCCN(C(=O)NC(C)C)C[C@H]34)cc2)c1 | -0.9 | nt | nt | nt | nt
Cc1csc2ncc(C(=O)N3c4ccccc4CC3C)c(=O)n12 (stereo unspecified) | -1.1 | 41.6* | -0.3 | 4.6 | 6.0

Screening results: PubChem, several laboratories
